Reference: PubChem BioAssay (NCATS)
Records with an inconclusive call do not appear. The source made the active and inactive calls. Calls follow the shape of the dose curve; as a rule, active = well fitted curve in the direction sought with a large enough effect; inconclusive = small, poorly fitted or top-dose-only effect, or another doubt; inactive = no such curve, though single readings can be large; an effect the other way counts as inactive or inconclusive.

Legend:
[1] = molecular target: Lysine-specific demethylase 5B (Homo sapiens) (UniProt Q9UGL1); assay: Optimization screen for KDM5B Histone Demethylases FDH coupled qHTS against the LOPAC library (AID 1347166)
Lysine-specific demethylase 5B (Homo sapiens), sequence (Q9UGL1 whole entry, looked up): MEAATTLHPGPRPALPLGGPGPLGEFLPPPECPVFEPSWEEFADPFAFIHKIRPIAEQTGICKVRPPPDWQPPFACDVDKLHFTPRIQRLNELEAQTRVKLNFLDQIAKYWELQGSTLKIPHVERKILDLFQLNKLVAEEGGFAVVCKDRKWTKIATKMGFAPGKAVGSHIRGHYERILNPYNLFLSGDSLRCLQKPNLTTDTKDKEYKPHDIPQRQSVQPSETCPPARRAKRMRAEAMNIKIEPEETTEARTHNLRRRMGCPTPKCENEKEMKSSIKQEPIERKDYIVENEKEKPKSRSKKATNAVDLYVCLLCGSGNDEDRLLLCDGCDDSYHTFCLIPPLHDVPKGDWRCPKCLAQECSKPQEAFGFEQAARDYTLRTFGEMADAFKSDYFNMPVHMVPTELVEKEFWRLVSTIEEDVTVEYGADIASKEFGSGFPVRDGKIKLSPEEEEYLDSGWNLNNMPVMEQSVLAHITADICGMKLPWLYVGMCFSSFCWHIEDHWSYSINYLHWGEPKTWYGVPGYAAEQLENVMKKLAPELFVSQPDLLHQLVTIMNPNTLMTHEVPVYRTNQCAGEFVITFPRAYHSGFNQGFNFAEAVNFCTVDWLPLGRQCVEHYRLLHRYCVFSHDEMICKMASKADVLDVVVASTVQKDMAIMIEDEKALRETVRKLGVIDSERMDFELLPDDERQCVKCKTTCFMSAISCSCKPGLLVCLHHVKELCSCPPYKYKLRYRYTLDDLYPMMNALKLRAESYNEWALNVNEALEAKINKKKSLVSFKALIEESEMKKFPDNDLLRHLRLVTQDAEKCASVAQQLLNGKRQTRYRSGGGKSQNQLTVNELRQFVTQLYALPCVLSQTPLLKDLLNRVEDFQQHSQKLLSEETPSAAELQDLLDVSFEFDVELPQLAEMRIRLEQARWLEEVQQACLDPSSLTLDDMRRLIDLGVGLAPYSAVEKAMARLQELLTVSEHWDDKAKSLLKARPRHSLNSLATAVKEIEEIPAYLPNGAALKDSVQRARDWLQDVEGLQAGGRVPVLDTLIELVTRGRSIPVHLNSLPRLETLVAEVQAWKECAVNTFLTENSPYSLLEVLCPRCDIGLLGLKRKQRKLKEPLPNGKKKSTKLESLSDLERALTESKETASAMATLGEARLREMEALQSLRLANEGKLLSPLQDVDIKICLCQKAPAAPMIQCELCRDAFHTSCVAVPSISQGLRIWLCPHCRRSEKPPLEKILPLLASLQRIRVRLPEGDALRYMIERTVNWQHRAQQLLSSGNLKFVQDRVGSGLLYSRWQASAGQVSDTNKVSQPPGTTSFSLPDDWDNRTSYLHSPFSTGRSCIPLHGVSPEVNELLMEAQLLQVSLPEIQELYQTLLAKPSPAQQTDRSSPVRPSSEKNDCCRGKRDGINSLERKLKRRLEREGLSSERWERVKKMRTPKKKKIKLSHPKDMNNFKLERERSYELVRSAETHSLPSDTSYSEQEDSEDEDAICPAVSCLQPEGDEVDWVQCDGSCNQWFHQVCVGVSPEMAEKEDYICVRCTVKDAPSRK
Outline: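 KDM5BDeltaAP (200nM final) preincubated 10 min with compound, then 12.5uM H3K4Me3, 25uM a-ketoglutarate, ascorbate, Fe(II), NAD+ and FDH added; 50mM HEPES pH 7.5, 0.01% Tween-20. NADH fluorescence (340/450 nm) change over 30 min, room temperature.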

[2] = qHTS to identify inhibitors of the type 1 interferon - major histocompatibility complex class I in skeletal muscle: primary screen against the NCATS LOPAC collection (AID 1347405);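 also: lytic HiBiT luminescence reporting HLA-B protein level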; also: potency is read from the fitted curve at half-maximal effect
Outline: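 CRISPR-engineered immortalized human myoblasts (C25cl48) with HiBiT fused to endogenous HLA-B*08:01, stimulated with 4 ng/ml IFN-beta. LOPAC compounds tested as a 7-point 1:4.3 titration (top 46 uM final), 24 h at 37 C; lytic HiBiT luminescence read.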

[3] = qHTS to identify inhibitors of the type 1 interferon - major histocompatibility complex class I in skeletal muscle: primary screen against the NCATS Pharmaceutical Collection (AID 1347407);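 also: luminescence of HiBiT knocked into endogenous HLA-B as interferon-induced MHC class I level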; also: potency is read from the fitted curve at half-maximal effect
Outline: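 Immortalized human myoblasts (C25cl48) with HiBiT knocked into endogenous HLA-B*08:01 were stimulated with 4.0 ng/ml IFN-beta and treated with compounds ([…] top 46 uM) for 24 hrs at 37 C. HiBiT lytic luminescence read.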

[4] = qHTS for inhibitors of adenylyl cyclases using a fission yeast platform: a pilot screen against the NCATS LOPAC library (AID 1347410)
Outline: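 S. pombe CHP2027 (AC9-GNAS-PDE4D2) carrying PKA-repressed fbp1-GFP, incubated 18 h at 30C in EMM with LOPAC compounds at up to 57 uM. GFP gain-of-signal read by laser scanning cytometry; DMSO negative control.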

[5] = molecular target: Protein phosphatase 1D (Homo sapiens) (UniProt O15297); assay: RapidFire Mass Spectrometry qHTS Assay for Modulators of WT P53-Induced Phosphatase 1 (WIP1) (AID 1347424);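 also: amount of dephosphorylated VEPPL-S-QETFS peptide product formed by WIP1; series mostly up to about 63 µM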
Protein phosphatase 1D (Homo sapiens), sequence (O15297 whole entry, looked up): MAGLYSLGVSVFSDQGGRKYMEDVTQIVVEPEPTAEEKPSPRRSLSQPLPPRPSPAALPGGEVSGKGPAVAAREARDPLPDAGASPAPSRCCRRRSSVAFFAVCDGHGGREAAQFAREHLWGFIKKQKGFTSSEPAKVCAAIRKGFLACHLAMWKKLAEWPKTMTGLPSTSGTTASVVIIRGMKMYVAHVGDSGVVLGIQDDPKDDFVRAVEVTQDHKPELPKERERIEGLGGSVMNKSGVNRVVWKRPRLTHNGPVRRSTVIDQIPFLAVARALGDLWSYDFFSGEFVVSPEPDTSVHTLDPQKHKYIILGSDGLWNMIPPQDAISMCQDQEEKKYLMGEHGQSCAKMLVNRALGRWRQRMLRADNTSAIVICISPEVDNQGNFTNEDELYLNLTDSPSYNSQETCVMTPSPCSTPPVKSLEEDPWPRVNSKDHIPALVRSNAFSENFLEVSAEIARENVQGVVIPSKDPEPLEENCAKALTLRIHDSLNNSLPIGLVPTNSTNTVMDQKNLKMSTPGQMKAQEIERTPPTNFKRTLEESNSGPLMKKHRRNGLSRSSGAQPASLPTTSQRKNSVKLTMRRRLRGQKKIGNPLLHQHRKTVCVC
Outline: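 10 nM WIP1 preincubated with compounds 1 hr at room temperature in pH 7.5 Tris buffer with 30 mM MgCl2, 1 mM TCEP; 2 uM VEPPL-pS-QETFS phosphopeptide for 5 min, formic acid quench; dephosphorylated product quantified by RapidFire MS against labelled standard.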

[6] = molecular target: Protein phosphatase 1D (Homo sapiens) (UniProt O15297); assay: Rhodamine-PBP qHTS Assay for Modulators of WT P53-Induced Phosphatase 1 (WIP1) (AID 1347425)
Outline: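 The read-out is the change in Rhodamine-PBP fluorescence (f1 - f0, ex 525/em 598 nm) as Pi is released, read each minute for 11 min. Final reaction: 5 nM WIP1, 10 uM phosphopeptide VEPPL-pS-QETFS, 10 uM Rh-PBP, 50 mM Tris-HCl pH 7.5, 30 mM MgCl2. Compound was preincubated with enzyme for 1 hour at room temperature.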

[7] = Validation qHTS assay for inhibitors of Activation Induced Cytidine Deaminase (AID): UDG Counterscreen signal (AID 1347427)
Outline: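 Counterscreen read of UDG activity (2 U/mL, 4/3x) in the FRET deamination format with AID (1 uM, 4/3x), DJC20/DJC23 substrates (250 nM, 4x), 4 h at room temperature. NaOH stop, fluorescence at 560 ex/665 em.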

[8] = molecular target: Single-stranded DNA cytosine deaminase (Homo sapiens) (UniProt Q9GZX7); assay: Validation qHTS assay for inhibitors of Activation Induced Cytidine Deaminase (AID): AID signal (AID 1347429); also: potency is read from the fitted curve at half-maximal effect
Single-stranded DNA cytosine deaminase (Homo sapiens), sequence (Q9GZX7 whole entry, looked up): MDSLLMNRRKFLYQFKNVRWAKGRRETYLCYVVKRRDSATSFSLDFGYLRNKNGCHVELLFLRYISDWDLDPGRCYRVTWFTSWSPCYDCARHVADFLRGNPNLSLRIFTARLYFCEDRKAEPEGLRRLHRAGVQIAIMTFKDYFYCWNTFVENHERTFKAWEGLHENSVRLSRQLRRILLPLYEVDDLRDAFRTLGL
Outline: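 FRET deamination assay: 1 uM AID (4/3x stock) with UDG, compound up to 114 uM, then 250 nM DJC20/DJC23 substrate (4x stock) for 4 hr at room temperature. NaOH added, 30 min; fluorescence read 540/590 nm.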

[9] = Primary qHTS for inhibitors of La Crosse Virus (LACV) - induced cell death in SH-SY5Y cells (AID 1508616);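 also: top concentration of the series differs between compounds; higher means more rescue of cells from virus-induced death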
Outline: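 SH-SY5Y cells (6000/well) plated 24 h, then given compounds by pin transfer and LACV at 0.01 MOI for 6 days at 37C. Viability measured by ATPLite luminescence, normalized to infected DMSO and uninfected DMSO.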

[10] = molecular target: Calcium and integrin-binding protein 1 (Homo sapiens) (UniProt Q99828); assay: Validation qHTS for Identification of Calcium Integrin Binding protein 1 (CIB1) Competitor (AID 1508618)
Calcium and integrin-binding protein 1 (Homo sapiens), sequence (Q99828 whole entry, looked up): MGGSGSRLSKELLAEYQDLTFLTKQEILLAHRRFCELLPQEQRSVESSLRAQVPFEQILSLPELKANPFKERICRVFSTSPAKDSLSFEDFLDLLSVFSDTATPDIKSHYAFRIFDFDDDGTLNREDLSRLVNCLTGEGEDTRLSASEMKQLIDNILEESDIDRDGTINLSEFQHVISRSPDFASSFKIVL
Outline: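 CIB1-GST (1 uM final) incubated 15 min at room temperature with compounds (up to 114 uM), then FITC-labelled alphaIIb peptide (100 nM) added. FP read (Ex 480/Em 540) after 15 min, pH 7.4 buffer containing 5 mM CaCl2.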

[11] = qHTS to identify inhibitors of the type 1 interferon - major histocompatibility complex class I in skeletal muscle: primary screen against the NCATS Mechanism Interrogation Plate v5.0 (MIPE) Libary (AID 1347411); also: nearly all actives have a fitted effect of over 65% in size; also: potency is read from the fitted curve at half-maximal effect
Outline: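 Immortalized human myoblasts (C25cl48) with HiBit knocked into endogenous HLA-B*08:01 were stimulated with 4 ng/ml IFN-beta and given compounds in 11-point 1:3 titration from 46 uM. After 24 h at 37 C, lytic HiBiT luminescence was read.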

[12] = molecular target: Calcium and integrin-binding protein 1 (Homo sapiens) (UniProt Q99828); assay: Primary qHTS for Identification of Calcium Integrin Binding Protein 1 (CIB1) Competitor (AID 1508620);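 also: GST tagged CIB1 binding a fluorescein labelled alphaIIb integrin peptide tracer; top concentration of the series differs between compounds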
Outline: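 Fluorescence polarization competition: GST-tagged CIB1 (1 uM final) preincubated with compound 15 min at room temperature, then FITC-labelled alphaIIb peptide (100 nM final) added. After 15 min at room temperature, polarization read at Ex 480/Em 540.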

[13] = system: Zika virus NS2B-NS3 protease (unlinked complex); assay: Primary screen GU Rhodamine qHTS for Zika virus inhibitors: Unlinked NS2B-NS3 protease assay (AID 1347159); also: nearly all actives have a fitted effect of over 60% in size
Outline: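 Percent inhibition derives from the 15-min fluorescence change (ex 480, em 540 nm), normalized to no-enzyme and no-inhibitor wells. Reactions contained 25 nM NS2B-NS3 complex and 1.5 microM substrate in 10 mM Tris-HCl pH 8.0.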

[14] = system: Zika virus NS2B-NS3 protease (linked construct); assay: Primary screen NINDS Rhodamine qHTS for Zika virus inhibitors (AID 1347160); details: outcome: dose series up to 57.1 µM; also: nearly all actives have a fitted effect of over 55% in size
Outline: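 In 10 mM Tris-HCl pH 8.0 containing 0.01% Tween 20, linked NS2B-NS3 protease (25 nM final) is exposed to test compounds for 15 min. Cleavage of 1.5 microM Rhodamine110 substrate is tracked by fluorescence over 15 min.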

[15] = Confirmatory screen NINDS Rhodamine qHTS for Zika virus inhibitors (AID 1347161);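 also: purified Zika NS2B-NS3 protease with linked NS2B cofactor domain and Rhodamine110 peptide substrate; series mostly up to about 110 µM; nearly all actives have a fitted effect of over 60% in size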
Outline: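 Purified NS2B-NS3 protease with the NS2B hydrophilic domain joined by a flexible linker (25 nM) in 10 mM Tris-HCl pH 8.0, 0.01% Tween 20, preincubated 15 min at RT with compound; Rhodamine110 peptide substrate 1.5 µM; fluorescence change over 15 min; 4-parameter Hill fit.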

[16] = Vero cells viability qHTS for Zika virus inhibitors (AID 1347167)
Outline: (§1)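 Cells seeded at 2.5 x 10^5 cells/mL in DMEM with 4% FBS and attached overnight at 37 degrees C, then exposed to compound for 24 to 48 hours. Viability read as ATP content by CellTiter Glo luminescence.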

[17] = HepG2 cells viability qHTS for Zika virus inhibitors (AID 1347168)
Outline: as §1

[18] = Tertiary RLuc qRT-PCR qHTS assay for Zika virus inhibitors (AID 1347169); also: top concentration of the series differs between compounds; nearly all actives have a fitted effect of over 55% in size
Outline: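 Vero cells (1,000/well) infected with recombinant ZIKV-RLuc (Cambodian) at MOI 1-2 after compound addition, 48-72 hrs at 37 degrees C. Live-cell Renilla luciferase substrate added; luminescence read after 1-1.5 hrs.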

Measured: Potency

CN1CCN(C2=Nc3ccccc3Oc3ccc(Cl)cc32)CC1
inactive: [1] | [2] | [3] | [4] | [5] | [6] | [7] | [8] | [9] | [10]

CC(=O)[C@]1(O)Cc2c(O)c3c(c(O)c2[C@@H](O[C@H]2C[C@H](N)[C@H](O)[C@H](C)O2)C1)C(=O)c1ccccc1C3=O
inactive: [1] | [4] | [5] | [6] | [7] | [9] | [10]
active: [2] 1000 nM | [3] 5280 nM | [11] 2080 nM | [8] 2000 nM

O=C(O)CP(=O)(O)O
not listed: [11] | [13] | [14] | [15] | [16] | [17] | [18]
inactive: all other assays above

CCN(CC)CCNC(=O)c1ccc(NC(C)=O)cc1
inactive: [1] | [2] | [3] | [4] | [5] | [6] | [7] | [8] | [9] | [10]

COC(=O)[C@H]1[C@H]2C[C@@H]3c4[nH]c5cc(OC)ccc5c4CCN3C[C@H]2C[C@@H](OC(=O)c2cc(OC)c(OC)c(OC)c2)[C@@H]1OC
not listed: [1] | [2] | [11] | [18]
inactive: all other assays above

CC1=NS(=O)(=O)c2cc(Cl)ccc2N1
inactive: [1] | [2] | [3] | [4] | [5] | [6] | [7] | [8] | [9] | [10]

Cc1nc2c([nH]1)c(=O)n(C)c(=O)n2Cc1ccco1
not listed: [11] | [13] | [14] | [15] | [16] | [17] | [18]
inactive: all other assays above

OC(CCN1CCCCC1)(c1ccccc1)C1CCCCC1 (stereo unspecified)
inactive: [1] | [2] | [3] | [4] | [5] | [6] | [7] | [8] | [9]

CCCN(CCC)C(=O)C(CCC(=O)O)NC(=O)c1ccccc1 (stereo unspecified)
not listed: [13] | [14] | [15] | [16] | [17] | [18]
inactive: all other assays above

CN(C)CCOC(=O)COc1ccc(Cl)cc1
inactive: [1] | [2] | [3] | [4] | [5] | [6] | [7] | [8] | [9] | [10]

CCCN1C[C@H](CSC)C[C@@H]2c3cccc4[nH]cc(c34)C[C@H]21
inactive: [14] | [1] | [3] | [4] | [5] | [6] | [7] | [8] | [9] | [12]

CC(C)[N+](C)(CCOC(=O)C1c2ccccc2Oc2ccccc21)C(C)C
not listed: [11] | [13] | [14] | [15] | [16] | [17] | [18]
inactive: all other assays above

CN(C)CC/C=C1\c2ccccc2COc2ccccc21
inactive: [1] | [2] | [3] | [4] | [5] | [6] | [7] | [8] | [9] | [10]

CCCCNc1c(C(=O)OCC)c(C)nc2c1cnn2CC
inactive: [1] | [2] | [3] | [4] | [5] | [6] | [7] | [8] | [9] | [10]

CN(C)C/C=C(/c1ccc(Br)cc1)c1cccnc1
inactive: [1] | [2] | [3] | [4] | [5] | [6] | [7] | [8] | [9] | [10]

C=CCc1ccccc1OCC(O)CNC(C)C (stereo unspecified)
not listed: [11] | [13] | [14] | [15] | [16] | [17] | [18]
inactive: all other assays above

Nc1c2c(nc3ccccc13)CCCC2O (stereo unspecified)
not listed: [11] | [13] | [14] | [15] | [16] | [17] | [18]
inactive: all other assays above

CCn1ccnc1CC1COc2ccccc2O1 (stereo unspecified)
inactive: [1] | [2] | [3] | [4] | [5] | [6] | [7] | [8] | [9] | [10]

CNCCCN1c2ccccc2CCc2ccccc21
not listed: [11] | [13] | [14] | [15] | [16] | [17] | [18]
inactive: all other assays above

CCN1CCc2nc(N)oc2CC1
not listed: [2] | [10] | [11] | [13] | [14]
inactive: all other assays above

C[N+](C)(C)CCOC(=O)CCC(=O)OCC[N+](C)(C)C
not listed: [11] | [13] | [14] | [15] | [16] | [17] | [18]
inactive: all other assays above
